PubChem BioAssay AID1920062 (Sanford-Burnham Center for Chemical Genomics, 2024)
Among all 370,000 compounds or so, about 400 (0.11%) were called active.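 The calls were made as follows: active = activation at 10 µM reaching about 35% in either raw or pattern-adjusted values (limit read from the data); inactive = the rest.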 The entries come from a sample that favours actives as a whole.

target: Atrial natriuretic peptide receptor 2 (Homo sapiens) (UniProt P20594); assay: GC-B stimulated cGMP production enhancers – HEK293 GC-B cells, cGMP TR-FRET, EC30 CNP, primary screen (AID 1920062); conditions: at 10 µM, stronger effect = higher value, 0% at EC30 CNP, 100% saturating CNP
Sequence (P20594 whole entry, looked up): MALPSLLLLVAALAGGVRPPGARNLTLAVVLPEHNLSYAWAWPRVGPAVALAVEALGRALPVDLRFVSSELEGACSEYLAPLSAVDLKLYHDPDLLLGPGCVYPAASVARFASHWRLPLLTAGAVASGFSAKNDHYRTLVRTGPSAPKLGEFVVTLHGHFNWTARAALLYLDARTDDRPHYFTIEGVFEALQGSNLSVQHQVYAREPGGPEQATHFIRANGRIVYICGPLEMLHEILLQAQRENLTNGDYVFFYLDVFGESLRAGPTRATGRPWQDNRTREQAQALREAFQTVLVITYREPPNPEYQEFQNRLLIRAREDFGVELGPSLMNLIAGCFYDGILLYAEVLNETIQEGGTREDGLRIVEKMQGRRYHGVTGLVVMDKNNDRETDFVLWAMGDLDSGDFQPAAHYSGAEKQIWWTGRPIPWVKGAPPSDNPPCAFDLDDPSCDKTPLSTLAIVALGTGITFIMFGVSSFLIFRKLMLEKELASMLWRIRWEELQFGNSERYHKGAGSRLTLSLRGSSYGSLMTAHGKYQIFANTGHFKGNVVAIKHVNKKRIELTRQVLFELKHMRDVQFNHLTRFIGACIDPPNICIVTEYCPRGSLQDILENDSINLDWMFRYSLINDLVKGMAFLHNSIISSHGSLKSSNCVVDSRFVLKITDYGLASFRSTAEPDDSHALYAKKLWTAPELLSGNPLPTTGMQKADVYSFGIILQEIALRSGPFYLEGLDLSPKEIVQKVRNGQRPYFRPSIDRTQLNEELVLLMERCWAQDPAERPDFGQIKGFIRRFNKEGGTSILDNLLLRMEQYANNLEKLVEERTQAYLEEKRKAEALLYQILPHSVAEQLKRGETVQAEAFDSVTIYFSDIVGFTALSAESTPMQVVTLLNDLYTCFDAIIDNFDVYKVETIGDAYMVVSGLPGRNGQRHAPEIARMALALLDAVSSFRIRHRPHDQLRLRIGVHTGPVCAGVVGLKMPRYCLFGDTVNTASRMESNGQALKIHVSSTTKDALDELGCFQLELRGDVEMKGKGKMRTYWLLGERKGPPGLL

| Structure (SMILES) | activation |
| --- | --- |
| Cn1c(=O)c2c(nc(N/N=C/c3cccs3)n2Cc2ccc(Br)cc2)n(C)c1=O | 23.1% (inactive) |
| CCOCCCNC(=O)Cc1cc(=O)[nH]c(=O)[nH]1 | -0.88% (inactive) |
| Cc1nc(C(F)(F)F)ccc1C(=O)N1CCC1(C)C(=O)NS(=O)(=O)c1ccc(F)cc1F (stereo not given) | 1.28% (inactive) |
| CC1=C(C(N)=O)C(c2ccc(F)cc2)n2nc(CCCO)nc2N1 (stereo not given) | 12.2% (inactive) |
| CC(=O)Nc1ccc(Nc2ncnc3c2nnn3Cc2ccccc2Cl)cc1 | -5.33% (inactive) |
| Cc1ccccc1NC(=O)COC(=O)c1ccc(Sc2ncn[nH]2)c([N+](=O)[O-])c1 | -1.97% (inactive) |
| COC(=O)c1ccc2nc(-c3ccc(Cl)cc3)c(Cc3cccc(F)c3)n2c1 | 41.9% (active) |
| COC(=O)CCNC(=O)c1ccc2[nH]c(C)c(C)c2c1 | 2.4% (inactive) |
| COc1ccccc1C(=O)C(O)c1ccccc1OC (stereo not given) | 4.06% (inactive) |
| Cc1ccc(C(=O)N2CCCC2)c(F)c1F | 0.58% (inactive) |
| C/C=C/c1ccc(OCCOc2ccc(C=O)cc2OC)c(OC)c1 | -3.69% (inactive) |
| Cn1c(=O)c2c(SCC(=O)NCC3CCCO3)nc(CC(C)(C)C)nc2n(C)c1=O (stereo not given) | 4.44% (inactive) |
| Cc1cccc(NC(=S)N2CCCC(c3nc4ccccc4[nH]3)C2)c1 (stereo not given) | 0.09% (inactive) |
| O=C(NC(=S)Nc1cccc(-c2ccc(CO)o2)c1)c1cccs1 | 3.14% (inactive) |
| CCn1c(SCC(=O)NNC(=O)c2ccc(OC)cc2)nnc1C(C)C | 1.41% (inactive) |
| COc1cc(CNc2ncn[nH]2)ccc1OCc1ccccc1C | -2.6% (inactive) |
| COc1ccc(S(=O)(=O)N2CCOCC2)cc1NC(=O)CSc1nnc(NC2CC2)s1 | 56.9% (active) |
| C/C(=N\N(C)C)c1ccc(OCCOc2ccc([N+](=O)[O-])cc2)cc1 | 4.4% (inactive) |
| CC1=NN(/C(=N\c2nnc(C)s2)Nc2ccccc2)[C@H](c2ccc(C)cc2)S1 | -13.9% (inactive) |
| O=C(/C=C/[C@H]1O[C@@H](n2cnc3c(NC(=O)c4ccccc4)ncnc32)[C@H](O)[C@@H]1O)NCc1ccccc1 | -3.16% (inactive) |

| Structure (SMILES) | activation |
| --- | --- |
| COCCCN1C(=O)c2ccc(C(=O)OCC(=O)NCc3ccccc3OC)cc2C1=O | -7.6% (inactive) |
| CCOC(=O)Cc1c(C)nc2c(C#N)c(C)nn2c1C | 6.49% (inactive) |
| Nn1c(SCC(=O)Nc2ccc(S(N)(=O)=O)cc2)nnc1-c1n[nH]c2c1CCC2 | -3.98% (inactive) |
| C=CCN(CC=C)C(=O)COC(=O)c1n[nH]c2ccccc12 | -3.45% (inactive) |
| CC(=O)N1C(C)c2ccccc2C(C)(C)CC12CCCCC2 (stereo not given) | 1.32% (inactive) |
| CC(C)(C)c1ccc(CSc2nnc(-c3cccs3)o2)cc1 | 3.23% (inactive) |
| COc1ccc(C(CNC(=O)c2ccc(S(=O)(=O)Nc3ccccc3F)cc2)N(C)C)cc1 (stereo not given) | -0.81% (inactive) |
| COc1ccc(S(=O)(=O)N2CCOCC2)cc1NC(=O)CSc1cc(C)ccc1C | -3.41% (inactive) |
| C=C1C2C[C@H](O)C(C)(C)[C@@]2(O)[C@H](O)C[C@]23C[C@@](C)(O)[C@H](CC[C@H]12)[C@H]3O (stereo not given in full) | 5.08% (inactive) |
| N#Cc1ccc(OCCN2C(=O)NC3(CCSC3)C2=O)cc1 (stereo not given) | 1.75% (inactive) |
| CCCc1c(C)nc2scc(-c3ccc(Cl)cc3)n2c1=O | 3.02% (inactive) |
| CCOC(=O)N1CCN(C(=O)CN(C2CCCCC2)S(C)(=O)=O)CC1 | 6.88% (inactive) |
| CCCC(c1nnnn1C(C)(C)C)N1CCN(Cc2ccccc2)CC1 (stereo not given) | -1.17% (inactive) |
| Cc1ccsc1C(=O)NCCc1ccco1 | 1.1% (inactive) |
| O=S1(=O)c2c(cccc2N2CCCCC2)O[C@H](COCc2ccccc2)CN1C1CC1 | 2.03% (inactive) |
| C[C@@H]1COc2cccc(N3CCCC3)c2S(=O)(=O)N1C | 0.41% (inactive) |
| CC1CN/C(=C\C(=O)c2ccc(Br)cc2)C(=O)N1 (stereo not given) | -4.27% (inactive) |
| NC(=O)C[n+]1cccc(C(N)=O)c1 | -0.67% (inactive) |
| CC1(c2ccc(Cl)cc2Cl)NC(=O)N(CC(=O)Nc2cccnc2Cl)C1=O (stereo not given) | 3.74% (inactive) |
| COC(=O)c1ccc2nc(-c3ccc(F)cc3)c(Cc3ccc(C)cc3)n2c1 | 41.9% (active) |
